Measured values from PubChem BioAssay (NCI).
Where “and” joins values, the source holds several entries; their conditions need not be identical. Equal values may be shown once. The panel holds about 79,000 compounds, 15% with a hit somewhere; the sample as a whole holds those more often. A structure can be active in one record and inactive in another. Calls of active or inactive are those of the source. Cut-off read from the data, not from the text of the source: active = growth inhibition above about 70%; inactive = the rest.

Experiment: NCI Yeast Anticancer Drug Screen. Data for the cln2 rad14 strain (AID 165);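 note: 0% = growth equal to vehicle treated cultures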
Conditions: S. cerevisiae cln2 rad14 strain, at 50.0 µM, stronger effect = higher value
How it was run: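 Compounds are applied to the cln2 rad14 yeast strain, and growth is then compared with that of vehicle-treated cultures to give inhibition.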

| Structure (SMILES) | growth inhibition |
| --- | --- |
| O=C(O)C1(O)C[C@@H](O)C(O)[C@H](O)C1 (some centres undefined) | 21.2% (inactive) and 23.8% (inactive) |
| C1CCC(N2CN(C3CCCCC3)C2)CC1 | -14.5% (inactive) and 10.3% (inactive) |
| O=P(O)(O)Oc1ccccc1 | -9.8% (inactive) and -9.95% (inactive) |
| CCOc1ccc(C=O)cc1OC | -6.4% (inactive) and 4.25% (inactive) |
| OC1C2COC(O2)C(O)C1O (centres undefined) | -16.2% (inactive) and -35% (inactive) |
| Cn1c(=O)c2[nH]cnc2n(C)c1=O | -23.8% (inactive) and -9.25% (inactive) |
| CC1C(=O)c2cc3c(cc2CCN(C)Cc2c1ccc1c2OCO1)OCO3 (centres undefined) | -3.65% (inactive) and -3.7% (inactive) |
| O=CC(O)C(O)C(OC1OC(CO)C(O)C(O)C1O)C(O)CO (centres undefined) (tested in a mixture with another compound) | 93.8% (active) and 78.4% (active) |
| CC(C)(O)C(I)C[n+]1ccccc1 (centres undefined) | 4.9% (inactive) and -6.9% (inactive) |
| CC1(C)OC2OC(C(COS(C)(=O)=O)OS(C)(=O)=O)C(OS(C)(=O)=O)C2O1 (centres undefined) | 16.4% (inactive) and 20.6% (inactive) |
| Cc1ccc(S(=O)(=O)N(C)c2ccccc2)cc1 | 1.2% (inactive) and -25.4% (inactive) |
| CC1CC(C)(C)C2=NCCN21 (centres undefined) | -3.2% (inactive) and 18.6% (inactive) |
| O=C1C2C3C=CC(C3)C2C(=O)N1O (centres undefined) | 10% (inactive) and 10.6% (inactive) |
| C=C1C(=O)OC2/C=C(/C)C3CC(O)C(C)(CC(OC(=O)/C(C)=C/C)C12)O3 (centres undefined) | 13.4% (inactive) and 8.45% (inactive) |
| O=C(O)C(Cc1ccc(O)cc1)NS(=O)(=O)Cc1ccccc1 (centres undefined) | 0.4% (inactive) and -22.2% (inactive) |
| N#Cc1c(-c2ccccc2)cc(-c2ccccc2)n(C2OC(CO)C(O)C(O)C2O)c1=O (centres undefined) | 1.2% (inactive) and 12.4% (inactive) |
| O=C1NC(=O)C(CO)(c2ccccc2)N1 (centres undefined) | -18.6% (inactive) and 46.5% (inactive) |

| Structure (SMILES) | growth inhibition |
| --- | --- |
| CSCCC(NC(=O)CN)C(=O)O (centres undefined) | 14.4% (inactive) and 0.15% (inactive) |
| CCCCc1ccc(OC2OC(COC(C)=O)C(OC(C)=O)C(OC(C)=O)C2OC(C)=O)cc1 (centres undefined) | -4.35% (inactive) and 17.6% (inactive) |
| CC(C)(C)CC(C)(C)c1ccc(O)c(SSc2cc(C(C)(C)CC(C)(C)C)ccc2O)c1 | 13.2% (inactive) and -17.5% (inactive) |
| CCCc1ccc(OC2OC(COC(C)=O)C(OC(C)=O)C(OC(C)=O)C2OC(C)=O)cc1 (centres undefined) | -5.25% (inactive) and 3.95% (inactive) |
| COc1ccc(COC(=O)NCC(=O)NC(C)C(=O)NC(Cc2ccccc2)C(=O)OCc2ccccc2)cc1 (centres undefined) | -21.1% (inactive) and -17.6% (inactive) |
| COC1OC2COC(c3ccccc3)OC2C(OC(C)=O)C1OC(C)=O (centres undefined) | 2.4% (inactive) and 2.9% (inactive) |
| Cc1cc(Cc2cc(C)c(O)c(C(=O)O)c2)cc(C(=O)O)c1O | -91.8% (inactive) and -2.45% (inactive) |
| O=C1CCSSCCC(=O)NCCN1 | -2.5% (inactive) and 14.3% (inactive) |
| COC1C(C)OCOC2COCOC21 (centres undefined) | 0.5% (inactive) and -19.8% (inactive) |
| C[N+](C)(C)CCOC(=O)c1ccccc1CBr | 40.9% (inactive) and 97.7% (active) |
| C[N+](C)(C)CCOP(=O)(O)OP(=O)([O-])OCC1CCC(n2ccc(N)nc2=O)O1 (centres undefined) | 5.8% (inactive) and -2.15% (inactive) |
| C/C(=N\O)c1ccccc1 | 2.8% (inactive) and -13.4% (inactive) |
| O=C(CC(=O)c1cccnc1)NC(=O)c1ccccc1 | 7.85% (inactive) and 12.1% (inactive) |
| Cc1ccc(S(=O)(=O)NN)cc1 | 2.5% (inactive) and 6.7% (inactive) |
| O=c1oc2c(O)c(O)cc3c(=O)oc4c(O)c(O)cc1c4c23 | 19% (inactive) and -8.75% (inactive) |
| C/C(=N\NS(C)(=O)=O)C(C)(C)C | -5.35% (inactive) and 6.5% (inactive) |
| CCOC(=O)C(OC1OC(C(=O)OC)C(OC(C)=O)C(OC(C)=O)C1OC(C)=O)c1ccccc1 (centres undefined) | 0.5% (inactive) and -29.8% (inactive) |
